Test results reported in PubChem BioAssay (NCATS).
Inconclusive results are not listed. Entries that show only a call come without a potency. The source made the active and inactive calls. Calls come from the whole dose curve; as a rule, active = well fitted curve in the direction sought with a large enough effect; inconclusive = small, poorly fitted or top-dose-only effect, or another doubt; inactive = no such curve, though single readings can be large; an effect the other way counts as inactive or inconclusive.

Columns and labels:
[1] = system: Zika virus NS2B-NS3 protease (linked construct); assay: Confirmatory screen NINDS AMC qHTS for Zika virus inhibitors (AID 1347152); conditions: Purified linked NS2B-NS3, AMC substrate fluorescence; note: potency is the fitted concentration of half-maximal effect; nearly all actives have a fitted effect of over 70% in size
Summary of the method: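 IC50s from 4-parameter Hill fits of percent inhibition, based on AMC fluorescence gain (340/450 nm) over 15 min with 10 microM Bz-Nle-KRR-AMC. Enzyme: 1 nM linked NS2B-NS3 in Tris-HCl pH 8.0; 15-min compound preincubation.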

[2] = qHTS of pediatric cancer cell lines to identify multiple opportunities for drug repurposing: Confirmatory screen for BT-12 cells (AID 1347112); conditions: BT-12 rhabdoid tumor cells, viability; series mostly up to 45.9 µM; note: nearly all actives have a fitted effect of over 55% in size
Summary of the method: (§1)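 Viability after 48 h compound treatment at 37C, 500-1,000 cells/well, read as ATP luminescence with CellTiter-Glo. Primary screens used 11-point (MIPE, 0.78 nM-46 µM) or 8-point (NPC, 0.59 nM-46 µM) final concentrations; follow-up screens used 11-point dilutions.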

[3] = qHTS of pediatric cancer cell lines to identify multiple opportunities for drug repurposing: Confirmatory screen for DAOY cells (AID 1347114); conditions: DAOY medulloblastoma cells viability, cytotoxicity qHTS; series mostly up to 45.9 µM; note: nearly all actives have a fitted effect of over 65% in size
Summary of the method: (§2)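 Viability measured as metabolically active cells via CellTiter-Glo luminescence following 48 hours of compound exposure, 11-point dilutions in confirmatory testing. 500-1,000 cells/well plated 5 hours before dosing; controls were DMSO and 2.3 µM bortezomib.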

[4] = qHTS of pediatric cancer cell lines to identify multiple opportunities for drug repurposing: Confirmatory screen for NB-EBc1 cells (AID 1347115); conditions: NB-EBc1 neuroblastoma cells, viability (cytotoxicity); series mostly up to 45.9 µM; note: nearly all actives have a fitted effect of over 45% in size
Summary of the method: as §1

[5] = qHTS of pediatric cancer cell lines to identify multiple opportunities for drug repurposing: Confirmatory screen for BT-37 cells (AID 1347117); conditions: BT-37 pediatric cancer cells, viability; series mostly up to 45.9 µM; note: nearly all actives have a fitted effect of over 55% in size; note: potency is the fitted concentration of half-maximal effect
Summary of the method: as §1

[6] = qHTS of pediatric cancer cell lines to identify multiple opportunities for drug repurposing: Confirmatory screen for MG 63 (6-TG R) cells (AID 1347119); conditions: MG-63 (6-TG resistant) osteosarcoma viability; series mostly up to 45.9 µM; note: nearly all actives have a fitted effect of over 55% in size
Summary of the method: as §1

[7] = qHTS of pediatric cancer cell lines to identify multiple opportunities for drug repurposing: Confirmatory screen for control Hh wild type fibroblast cells (AID 1347121); conditions: viability qHTS; series mostly up to 45.9 µM; note: nearly all actives have a fitted effect of over 70% in size
Summary of the method: as §1

[8] = qHTS of pediatric cancer cell lines to identify multiple opportunities for drug repurposing: Confirmatory screen for U-2 OS cells (AID 1347122); conditions: U-2 OS osteosarcoma cell viability; series mostly up to 45.9 µM; note: nearly all actives have a fitted effect of over 65% in size
Summary of the method: as §1

[9] = qHTS of pediatric cancer cell lines to identify multiple opportunities for drug repurposing: Confirmatory screen for Rh41 cells (AID 1347123); conditions: Rh41 rhabdomyosarcoma cells, viability/cytotoxicity qHTS; series mostly up to 45.9 µM;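 note: 48 h compound exposure; nearly all actives have a fitted effect of over 60% in size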; note: potency is the fitted concentration of half-maximal effect
Summary of the method: as §1

[10] = qHTS of pediatric cancer cell lines to identify multiple opportunities for drug repurposing: Confirmatory screen for RD cells (AID 1347124); conditions: RD rhabdomyosarcoma cell viability; series mostly up to 45.9 µM;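 note: cells exposed to compound for 48 h before viability readout; nearly all actives have a fitted effect of over 65% in size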; note: potency is the fitted concentration of half-maximal effect
Summary of the method: as §1

[11] = qHTS of pediatric cancer cell lines to identify multiple opportunities for drug repurposing: Confirmatory screen for Rh18 cells (AID 1347125); conditions: Rh18 rhabdomyosarcoma cells, viability; series mostly up to 45.9 µM; note: nearly all actives have a fitted effect of over 55% in size; note: potency is the fitted concentration of half-maximal effect
Summary of the method: as §1

[12] = qHTS of pediatric cancer cell lines to identify multiple opportunities for drug repurposing: Confirmatory screen for Rh30 cells (AID 1347126); conditions: Rh30 rhabdomyosarcoma cell viability; series mostly up to 45.9 µM; note: nearly all actives have a fitted effect of over 55% in size; note: potency is the fitted concentration of half-maximal effect
Summary of the method: as §1

[13] = qHTS of pediatric cancer cell lines to identify multiple opportunities for drug repurposing: Confirmatory screen for OHS-50 cells (AID 1347128); conditions: OHS-50 osteosarcoma cells viability; series mostly up to 45.9 µM; note: potency is the fitted concentration of half-maximal effect
Summary of the method: as §1

[14] = qHTS of pediatric cancer cell lines to identify multiple opportunities for drug repurposing: Confirmatory screen for SK-N-SH cells (AID 1347129); conditions: SK-N-SH neuroblastoma cell viability; series mostly up to 46.1 µM; note: nearly all actives have a fitted effect of over 60% in size
Summary of the method: as §1

Furin (Homo sapiens) = Furin (Homo sapiens) (UniProt P09958); assay: Furin counterscreen qHTS for Zika virus inhibitors (AID 1347149); conditions: furin enzymatic counterscreen, fluorogenic substrate; series mostly up to 114 µM; note: nearly all actives have a fitted effect of over 70% in size; note: potency is the fitted concentration of half-maximal effect
Chain of Furin (Homo sapiens) (P09958 whole entry, looked up): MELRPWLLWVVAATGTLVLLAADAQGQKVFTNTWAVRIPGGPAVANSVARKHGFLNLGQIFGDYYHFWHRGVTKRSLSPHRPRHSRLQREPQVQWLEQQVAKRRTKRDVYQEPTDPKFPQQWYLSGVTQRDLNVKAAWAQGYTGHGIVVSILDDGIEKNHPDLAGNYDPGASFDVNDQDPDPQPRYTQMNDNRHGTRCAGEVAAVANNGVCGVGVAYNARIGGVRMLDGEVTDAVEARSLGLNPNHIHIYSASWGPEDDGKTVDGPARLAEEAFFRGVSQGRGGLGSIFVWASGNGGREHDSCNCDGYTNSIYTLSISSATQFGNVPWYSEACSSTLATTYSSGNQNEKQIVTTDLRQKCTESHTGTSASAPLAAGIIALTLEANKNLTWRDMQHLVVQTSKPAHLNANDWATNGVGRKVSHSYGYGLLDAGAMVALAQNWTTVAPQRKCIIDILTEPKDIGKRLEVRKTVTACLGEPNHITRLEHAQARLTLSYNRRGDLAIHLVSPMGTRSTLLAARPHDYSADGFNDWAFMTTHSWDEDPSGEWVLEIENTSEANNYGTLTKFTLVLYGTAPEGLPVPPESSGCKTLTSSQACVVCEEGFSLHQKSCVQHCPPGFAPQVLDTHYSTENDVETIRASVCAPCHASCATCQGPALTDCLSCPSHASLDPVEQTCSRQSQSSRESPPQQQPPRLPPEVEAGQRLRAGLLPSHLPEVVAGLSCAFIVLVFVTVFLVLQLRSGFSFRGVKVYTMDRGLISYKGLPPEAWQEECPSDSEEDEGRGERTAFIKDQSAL
Summary of the method: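 Counterscreen measures cleavage of 2 microM BOC-RVRR-AMC, below its ~15 microM Km, by 5 nM full-length human furin at pH 7.0 after a 15-min compound preincubation. Inhibition derives from the 15-min fluorescence increase at 37C.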

[15] = qHTS of pediatric cancer cell lines to identify multiple opportunities for drug repurposing: Confirmatory screen for SK-N-MC cells (AID 1347111); conditions: SK-N-MC cell viability;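 note: potency is the fitted concentration of half-maximal effect; cells exposed to compound for 48 h before the readout; nearly all actives have a fitted effect of over 70% in size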
Summary of the method: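 SK-N-MC cells at 500-1,000 cells/well in growth media were pre-incubated 5 h, then exposed to compounds at 11-point dilutions for 48 h at 37 degrees C, 5% CO2. Viability was read as CellTiter-Glo luminescence.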

[16] = qHTS of pediatric cancer cell lines to identify multiple opportunities for drug repurposing: Confirmatory screen for LAN-5 cells (AID 1347113); conditions: LAN-5 neuroblastoma cell viability; series mostly up to 45.9 µM; note: nearly all actives have a fitted effect of over 65% in size; note: potency is the fitted concentration of half-maximal effect
Summary of the method: as §1

[17] = qHTS of pediatric cancer cell lines to identify multiple opportunities for drug repurposing: Confirmatory screen for TC32 cells (AID 1347118); conditions: TC32 Ewing sarcoma cells viability qHTS
Summary of the method: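 Measured quantity: luminescence from CellTiter-Glo, reflecting metabolically active TC32 cells following 48 h of compound. Curves came straight from multi-point titrations, with 8 or 11 points in primary and 11 in confirmatory screening.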

[18] = qHTS of pediatric cancer cell lines to identify multiple opportunities for drug repurposing: Confirmatory screen for Saos-2 cells (AID 1347127); conditions: Saos-2 osteosarcoma cell viability; note: potency is the fitted concentration of half-maximal effect; nearly all actives have a fitted effect of over 60% in size
Summary of the method: as §1

[19] = qHTS of pediatric cancer cell lines to identify multiple opportunities for drug repurposing: Confirmatory screen for SJ-GBM2 cells (AID 1347116); conditions: SJ-GBM2 glioblastoma cells, viability; series mostly up to 45.9 µM; note: nearly all actives have a fitted effect of over 60% in size
Summary of the method: as §2

## O=C(O)Cn1c(C(=O)Nc2nc(-c3ccccc3Cl)cs2)cc2ccccc21
[1]
  Potency: 21.5 µM (active)

## COc1cc(C(=O)NCCCCCC(=O)O)cc(OC)c1OC
[2]
  outcome: inactive
[3]
  outcome: inactive
[4]
  outcome: inactive
[5]
  Potency: inactive
[6]
  outcome: inactive
[7]
  outcome: inactive
[8]
  outcome: inactive
[9]
  Potency: inactive
[10]
  Potency: inactive
[11]
  Potency: inactive
[12]
  Potency: inactive
[13]
  Potency: inactive
[14]
  outcome: inactive

## COc1ccccc1Oc1c(NS(=O)(=O)c2ccc(C(C)(C)C)cc2)nc(-c2ncccn2)nc1OCCO
Furin (Homo sapiens)
  Potency: inactive

## CC(=O)OCC(=O)[C@@]1(O)CC[C@H]2[C@@H]3CCC4=CC(=O)C=C[C@]4(C)[C@@]3(F)[C@@H](O)C[C@@]21C
[15]
  Potency: 16.5 µM (active)
[16]
  Potency: 14.7 µM (active)
[3]
  outcome: inactive
[5]
  Potency: 16.5 µM (active)
[17]
  Potency: 14.7 µM (active)
[8]
  outcome: inactive
[9]
  Potency: 11.7 µM (active)
[10]
  Potency: 20.8 µM (active)
[11]
  Potency: 18.5 µM (active)
[12]
  Potency: 13.1 µM (active)
[18]
  Potency: 11.7 µM (active)
[13]
  Potency: 16.5 µM (active)
[14]
  outcome: inactive

## CN1C[C@@H]2C[C@H]1CN2c1cc2c(cc1F)c(=O)c(C(=O)O)cn2C1CC1
Furin (Homo sapiens)
  Potency: 9.41 µM (active)
[1]
  Potency: 16.7 µM (active)

## O=C(Cn1ccnc1[N+](=O)[O-])NCc1ccccc1
[15]
  Potency: 2.93 µM (active)
[2]
  outcome: inactive
[16]
  Potency: inactive
[3]
  outcome: inactive
[4]
  outcome: inactive
[5]
  Potency: inactive
[17]
  Potency: 1.85 µM (active)
[7]
  outcome: inactive
[8]
  outcome: inactive
[9]
  Potency: inactive
[10]
  Potency: inactive
[11]
  Potency: inactive
[14]
  outcome: inactive

## O=C(O)[C@@H]1[C@H]2C[C@H]3c4[nH]c5ccccc5c4CCN3C[C@@H]2CC[C@@H]1O
Furin (Homo sapiens)
  Potency: 21.5 µM (active)

## CC(=O)[C@@]1(O)CC[C@H]2[C@@H]3C[C@H](C)C4=CC(=O)C=C[C@]4(C)[C@@]3(F)[C@@H](O)C[C@@]21C
[15]
  Potency: 23.3 µM (active)
[2]
  outcome: inactive
[16]
  Potency: inactive
[3]
  outcome: inactive
[4]
  outcome: inactive
[19]
  outcome: inactive
[5]
  Potency: inactive
[17]
  Potency: 2.93 µM (active)
[6]
  outcome: inactive
[7]
  outcome: inactive
[8]
  outcome: inactive
[10]
  Potency: inactive
[11]
  Potency: inactive
[12]
  Potency: inactive
[13]
  Potency: inactive
